Laboratory results taken from PubChem BioAssay.
Calls of active or inactive are those of the source.

Legend:
[1] = binders of probe aFSTL3 on microarray, primary screen, stem cell growth factor project, biochemical, small-molecule microarray, fluorescence 635/667 (AID 1064); conditions: higher = more signal;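 further: measures binding of the biotinylated anti-FSTL3 antibody to printed compounds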
[2] = binders from COS7 lysate, DM2A8 probe, primary screen, torsin A project, cell lysate, small-molecule microarray, fluorescence 635/667 (AID 1065); conditions: higher = more signal, COS7 lysate expressing mutant human TOR1A
[3] = binders of probe aFGF2 on microarray, primary screen, stem cell growth factor project, biochemical, small-molecule microarray, fluorescence 635/667 (AID 1067); conditions: higher = more signal;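 further: measures binding of biotinylated aFGF2 protein to printed compounds on slides; z-score merges feature fluorescence and signal-to-noise across triplicate slides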
[4] = binders of probe aFGF10 on microarray, primary screen, stem cell growth factor project, biochemical, small-molecule microarray, fluorescence 635/667 (AID 1071); conditions: higher = more signal;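 further: score merges 667 nm spot intensity and signal to noise from triplicate slides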
[5] = molecular target: Neurogenic locus notch homolog protein 2 (Homo sapiens) (UniProt Q04721); experiment: Notch2 binders on small-molecule microarrays, primary screen, biochemical, small-molecule microarray, 635 nm fluorescence, stem cell growth factors (AID 1073); conditions: Notch2 binding, higher = more signal
[6] = molecular target: Pro-neuregulin-1, membrane-bound isoform (Homo sapiens) (UniProt Q02297); experiment: NRG1 binders on small-molecule microarrays, primary screen, psychiatric disease protein project, biochemical, small-molecule microarray, fluorescence 635/667 (AID 1075); conditions: NRG1 binding, 635 nm fluorescence, higher = more signal;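 further: score combines 667 nm spot fluorescence with signal to noise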
Pro-neuregulin-1, membrane-bound isoform (Homo sapiens), sequence (Q02297 whole entry, looked up, the tested form may be a part, canonical isoform): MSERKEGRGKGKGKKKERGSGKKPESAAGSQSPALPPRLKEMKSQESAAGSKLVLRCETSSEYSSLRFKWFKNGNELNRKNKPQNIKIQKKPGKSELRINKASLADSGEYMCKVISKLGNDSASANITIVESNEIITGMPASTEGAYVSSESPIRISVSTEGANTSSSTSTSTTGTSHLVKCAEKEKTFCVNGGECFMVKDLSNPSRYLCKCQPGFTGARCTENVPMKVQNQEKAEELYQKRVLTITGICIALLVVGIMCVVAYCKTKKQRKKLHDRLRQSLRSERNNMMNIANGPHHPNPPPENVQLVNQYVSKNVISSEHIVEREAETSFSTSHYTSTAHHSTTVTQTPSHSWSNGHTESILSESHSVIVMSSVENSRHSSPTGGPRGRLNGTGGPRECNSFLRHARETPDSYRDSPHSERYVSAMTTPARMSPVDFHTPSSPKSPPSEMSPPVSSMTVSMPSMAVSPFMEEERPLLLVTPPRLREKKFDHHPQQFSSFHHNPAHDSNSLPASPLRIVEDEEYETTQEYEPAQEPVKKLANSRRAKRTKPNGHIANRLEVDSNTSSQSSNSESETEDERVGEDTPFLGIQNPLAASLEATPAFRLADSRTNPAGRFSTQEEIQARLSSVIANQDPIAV

[7] = test system: Neuregulin-1 EGF-like domain; experiment: binders of neuregulin-1 EGF-like domain, primary screen, biochemical, small-molecule microarray, 635 nm fluorescence (AID 1081); conditions: small-molecule microarray binding, higher = more signal;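 further: binding of the protein to compounds printed on small-molecule microarray slides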
[8] = FRG1 promoter luciferase signal modulators, primary screen, FRG1 inhibition for FSHD, cell-based, C2C12 myotubes, firefly/Renilla luciferase, luminescence (AID 1084); conditions: higher = more signal, called active from +8 up or from −8 down
[9] = binders of probe aFST on microarray, primary screen, stem cell growth factor project, biochemical, small-molecule microarray, fluorescence 635/667 (AID 1086); conditions: higher = more signal;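 further: score merges 667 nm fluorescence with signal-to-noise of each printed compound spot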
[10] = binders of probe aHhip on microarray, primary screen, stem cell growth factor project, biochemical, small-molecule microarray, fluorescence 635/667 (AID 1087); conditions: higher = more signal;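 further: score merges spot fluorescence at 667nm with spot signal to noise ratio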
[11] = test system: PRMT1 (protein arginine N-methyltransferase 1); experiment: PRMT1 binders on small-molecule microarrays, primary screen, biochemical, small-molecule microarray, 635 nm fluorescence (AID 1088); conditions: small-molecule microarray binding, higher = more signal;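 further: binding of Prmt1 protein to compounds spotted on small-molecule microarray slides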
[12] = yeast growth modulation, basal conditions, primary screen, YJM789 clinical isolate, OD600, 24 h (AID 1089);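 further: growth of clinical yeast isolate S. cerevisiae YJM 789 seeded 1000 cells per well; test concentration not given here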; conditions: S. cerevisiae YJM789 growth, higher = more signal, called active from +8 up or from −8 down
[13] = fission yeast growth modulation, primary screen, strain 972, OD600, 24 h, no modulator (AID 1090);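 further: basal condition with compound alone and no growth modifier present; test concentration not given here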; conditions: S. pombe 972 growth, higher = more signal, called active from +8 up or from −8 down
[14] = S. cerevisiae growth modulation with rapamycin, primary screen, strain BY4716, OD600, 96 h (AID 1091); conditions: higher = more signal, called active from +8 up or from −8 down; further: test concentration not given here
[15] = molecular target: Torsin-1A-interacting protein 2 (Homo sapiens) (UniProt Q8NFQ8); experiment: LULL1 binders on small-molecule microarray, primary screen, cell lysate, human LULL1 lysate, 635/667 nm fluorescence (AID 1092); conditions: hLULL1 lysate binding, 635 nm fluorescence, higher = more signal;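 further: probe is lysate of COS7 cells overexpressing human LULL1; score merges per-feature 667 nm fluorescence with signal-to-noise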
Torsin-1A-interacting protein 2 (Homo sapiens), sequence (Q8NFQ8 whole entry, looked up): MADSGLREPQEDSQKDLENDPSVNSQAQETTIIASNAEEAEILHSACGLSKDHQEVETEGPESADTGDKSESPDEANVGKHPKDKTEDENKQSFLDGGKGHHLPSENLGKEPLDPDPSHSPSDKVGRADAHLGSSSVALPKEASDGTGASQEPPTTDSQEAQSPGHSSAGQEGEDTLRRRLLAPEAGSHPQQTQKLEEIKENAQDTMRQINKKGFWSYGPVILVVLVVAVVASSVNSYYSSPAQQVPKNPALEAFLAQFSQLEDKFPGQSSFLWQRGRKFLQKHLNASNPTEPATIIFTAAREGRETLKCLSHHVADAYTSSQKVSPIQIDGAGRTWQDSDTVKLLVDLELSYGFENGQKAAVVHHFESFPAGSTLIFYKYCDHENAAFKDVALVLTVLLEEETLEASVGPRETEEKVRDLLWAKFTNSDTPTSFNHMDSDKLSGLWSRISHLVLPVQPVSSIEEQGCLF

[16] = E. coli growth modulation, two-sided OD650, primary screen, E. coli filamentation project, strain DRC41, 24 h (AID 1093); conditions: OD650, 24 h, higher = more signal, called active from +8 up or from −8 down;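 further: MC1000 strain lacking acrAB efflux and sulA so SOS filamentation is blocked; test concentration not given here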
[17] = small-molecule microarray binders of probe aLefty2, primary screen, biochemical, biotinylated probe, 635/667 nm fluorescence (AID 1094); conditions: higher = more signal;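 further: score merges spot fluorescence near 667 nm with spot signal-to-noise ratio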
[18] = test system: Noggin (protein binding on small-molecule microarray); experiment: Noggin binders on small-molecule microarray, primary screen, biochemical, 635/667 nm fluorescence (AID 1095); conditions: 635 nm fluorescence, higher = more signal;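 further: score merges 667 nm feature fluorescence with signal to noise over triplicate slides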
[19] = molecular target: Neurogenic locus notch homolog protein 3 (Homo sapiens) (UniProt Q9UM47); experiment: NOTCH3 binders on small-molecule microarray, primary screen, biochemical, 635/667 nm fluorescence (AID 1096); conditions: NOTCH3 binding, 635 nm fluorescence, higher = more signal
Neurogenic locus notch homolog protein 3 (Homo sapiens), sequence (Q9UM47 whole entry, looked up): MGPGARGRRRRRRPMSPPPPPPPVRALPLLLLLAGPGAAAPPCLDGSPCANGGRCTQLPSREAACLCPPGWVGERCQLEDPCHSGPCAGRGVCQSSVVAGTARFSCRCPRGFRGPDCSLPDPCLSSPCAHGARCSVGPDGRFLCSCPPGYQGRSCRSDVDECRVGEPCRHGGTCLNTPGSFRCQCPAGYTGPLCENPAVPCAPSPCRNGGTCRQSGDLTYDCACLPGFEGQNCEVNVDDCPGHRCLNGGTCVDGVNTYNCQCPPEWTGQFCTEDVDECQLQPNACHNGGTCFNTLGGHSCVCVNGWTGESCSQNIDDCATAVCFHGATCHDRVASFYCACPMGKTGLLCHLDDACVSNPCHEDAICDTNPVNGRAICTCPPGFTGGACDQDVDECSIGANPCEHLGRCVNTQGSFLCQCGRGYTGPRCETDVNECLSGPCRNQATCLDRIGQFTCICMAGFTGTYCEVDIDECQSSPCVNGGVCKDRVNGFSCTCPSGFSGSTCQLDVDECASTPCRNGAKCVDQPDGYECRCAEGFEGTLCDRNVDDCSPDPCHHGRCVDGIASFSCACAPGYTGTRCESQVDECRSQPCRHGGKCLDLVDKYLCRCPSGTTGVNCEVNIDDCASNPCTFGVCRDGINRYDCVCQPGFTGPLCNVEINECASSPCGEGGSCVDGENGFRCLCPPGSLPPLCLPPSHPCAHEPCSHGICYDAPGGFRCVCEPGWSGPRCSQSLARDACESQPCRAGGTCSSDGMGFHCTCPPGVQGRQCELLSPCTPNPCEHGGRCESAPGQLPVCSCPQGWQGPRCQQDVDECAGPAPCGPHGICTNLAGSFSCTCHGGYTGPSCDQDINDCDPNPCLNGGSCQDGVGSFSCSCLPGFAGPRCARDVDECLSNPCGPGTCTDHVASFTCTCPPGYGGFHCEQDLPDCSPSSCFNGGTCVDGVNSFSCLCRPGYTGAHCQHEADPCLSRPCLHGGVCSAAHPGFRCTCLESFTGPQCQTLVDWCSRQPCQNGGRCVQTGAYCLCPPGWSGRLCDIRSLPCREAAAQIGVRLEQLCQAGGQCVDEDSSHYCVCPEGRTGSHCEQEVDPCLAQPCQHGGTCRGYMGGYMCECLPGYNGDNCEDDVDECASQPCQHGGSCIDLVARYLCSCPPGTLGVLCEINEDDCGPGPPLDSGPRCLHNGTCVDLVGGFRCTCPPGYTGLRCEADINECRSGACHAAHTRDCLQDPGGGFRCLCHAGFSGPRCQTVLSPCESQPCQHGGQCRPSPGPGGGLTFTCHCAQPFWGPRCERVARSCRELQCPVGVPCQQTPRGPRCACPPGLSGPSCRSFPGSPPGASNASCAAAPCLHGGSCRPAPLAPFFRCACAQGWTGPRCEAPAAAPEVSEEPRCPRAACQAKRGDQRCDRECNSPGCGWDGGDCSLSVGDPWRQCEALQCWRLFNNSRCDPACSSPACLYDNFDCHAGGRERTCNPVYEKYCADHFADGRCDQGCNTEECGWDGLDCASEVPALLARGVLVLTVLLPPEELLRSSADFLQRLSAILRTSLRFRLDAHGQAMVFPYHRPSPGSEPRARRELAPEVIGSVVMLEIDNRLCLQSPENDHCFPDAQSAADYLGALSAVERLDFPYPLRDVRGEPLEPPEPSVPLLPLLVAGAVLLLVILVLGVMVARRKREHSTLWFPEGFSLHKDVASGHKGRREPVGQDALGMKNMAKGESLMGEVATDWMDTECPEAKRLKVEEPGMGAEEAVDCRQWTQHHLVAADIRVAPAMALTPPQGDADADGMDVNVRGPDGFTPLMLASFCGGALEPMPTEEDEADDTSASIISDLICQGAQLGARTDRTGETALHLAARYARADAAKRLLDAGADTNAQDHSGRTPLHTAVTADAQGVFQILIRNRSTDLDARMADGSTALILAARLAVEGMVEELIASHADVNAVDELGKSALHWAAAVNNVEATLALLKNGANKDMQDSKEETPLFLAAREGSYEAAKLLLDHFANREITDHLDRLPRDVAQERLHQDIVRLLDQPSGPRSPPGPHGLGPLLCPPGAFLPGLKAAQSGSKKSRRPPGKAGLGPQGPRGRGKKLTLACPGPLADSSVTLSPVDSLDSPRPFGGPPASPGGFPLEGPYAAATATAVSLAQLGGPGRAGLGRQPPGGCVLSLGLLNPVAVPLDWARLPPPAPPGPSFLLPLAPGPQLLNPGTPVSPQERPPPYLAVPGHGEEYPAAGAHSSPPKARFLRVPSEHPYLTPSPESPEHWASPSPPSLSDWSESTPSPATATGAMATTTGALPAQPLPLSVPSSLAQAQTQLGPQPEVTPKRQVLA

[20] = small-molecule microarray binders of probe aEGFR, primary screen, biochemical, biotinylated probe, 635/667 nm fluorescence (AID 1097); conditions: higher = more signal;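 further: probe is a biotinylated anti-EGFR antibody binding compounds printed on slides; score combines fluorescence near 667 nm and signal to noise of each spot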

Row | SMILES | composite z-score [1] | composite z-score [2] | composite z-score [3] | composite z-score [4] | composite z-score [5] | composite z-score [6] | composite z-score [7] | z-score [8] | composite z-score [9] | composite z-score [10] | composite z-score [11] | z-score [12] | z-score [13] | z-score [14] | composite z-score [15] | z-score [16] | composite z-score [17] | composite z-score [18] | composite z-score [19] | composite z-score [20]
1 | CC(C)C(=C=CC[C@H](O)c1cccc(OCCO)c1)C[C@H](O)c1ccccn1 | -0.242 | -0.243 | -0.166 | 0.016 | -0.0938 | -0.272 | 1.05 | -0.29 (inactive) | -0.0565 | -0.0645 | 1.21 | 0.262 (inactive) | 0.317 (inactive) | -0.647 (inactive) | 1.55 | 0.879 (inactive) | -0.143 | 0.731 | 0.403 | -0.157
2 | C=CCOC(=O)[C@H]1[C@@H]2C(=O)O[C@@H](c3ccccc3)[C@@H](c3ccccc3)N2[C@@H](c2ccc(OCCOC(=O)[C@@H]3C[C@@H]4C(=O)N[C@@H](Cc5ccccc5)C(=O)N4[C@@H]3c3ccc(O)cc3)cc2)[C@]12C(=O)Nc1ccc(I)cc12 | 1.36 | 0.0366 | -0.0861 | 0.449 | 0.437 | 0.422 | 1.08 | 1.3 (inactive) | 0.258 | -0.0645 | 1.34 | 1.77 (inactive) | 2.14 (inactive) | 5.89 (inactive) | 1.93 | 0.114 (inactive) | -0.0666 | 1.49 | 0.918 | -0.0119
3 | CN(C)CCCCNC(=O)[C@H]1C[C@H]2C(=O)N[C@@H](CCCCN(C)C)C(=O)N2[C@H]1c1ccc(O)cc1 | -0.162 | 0.857 | -0.215 | 0.301 | -0.0742 | -0.121 | 0.763 | -0.354 (inactive) | -0.349 | -0.16 | 1.39 | -2.61 (inactive) | -0.403 (inactive) | -1.41 (inactive) | -0.237 | 1.55 (inactive) | -0.192 | 0.774 | 0.343 | -0.176
4 | CCOC(=O)C[C@H]1[C@H](OC(=O)c2cc3ccccc3oc2=O)[C@@H](NC(=O)Cc2ccc(OC)cc2)c2cc(OCCCO)ccc2N1C(=O)Cc1ccc(OC)cc1 | -0.545 | 0.58 | -0.125 | 0.527 | 0.791 | 0.185 | 0.507 | -1.39 (inactive) | 1.43 | -0.179 | 0.638 | -0.903 (inactive) | -1.04 (inactive) | -1.79 (inactive) | 1.65 | 1.52 (inactive) | -0.058 | 0.534 | 0.91 | -0.0313
5 | [N-]=[N+]=NCc1ccccc1C[C@@]1(C(N)=O)N=C(c2ccc(OCCCO)cc2)O[C@@H]1c1ccccc1N=[N+]=[N-] | -0.459 | -0.0227 | 0.0131 | 1.15 | 1.43 | 1.38 | 1.07 | -0.739 (inactive) | 0.926 | 0.0722 | 1.28 | -0.506 (inactive) | -0.292 (inactive) | -0.531 (inactive) | 3.22 | -0.331 (inactive) | 0.137 | 0.0508 | 0.516 | 0.0766
6 | CCOC(=O)C1=C[C@@H](C(C)(C)C)N(S(=O)(=O)c2ccc(C)cc2)[C@H]1c1ccc(OC)cc1 | -0.491 | -0.103 | 0.0111 | 0.726 | 1.56 | 0.348 | 1.19 | -3.35 (inactive) | 0.525 | -0.212 | 1.55 | 0.443 (inactive) | 2.17 (inactive) | 1.54 (inactive) | 3.07 | 0.1 (inactive) | -0.0865 | 1.18 | 1.09 | 0.0301
7 | COc1ccc(CCNC(=O)[C@@]2(C)c3ccccc3C(=O)N(Cc3ccc(OC(F)(F)F)cc3)[C@H]2c2ccc(CO)cc2)cc1 | -1.45 | 0.197 | -0.0211 | 0.0093 | 0.484 | 0.41 | 1.12 | -4.33 (inactive) | 0.122 | -0.679 | 1.55 | -0.219 (inactive) | -0.553 (inactive) | 0.997 (inactive) | 2.25 | -0.663 (inactive) | -0.403 | 1.11 | 0.743 | 0.686
8 | C=C(C(=O)CC[C@@H](OC(=O)c1ccccc1-c1ccccc1C(=O)O)c1ccc(CO)o1)C(C)C | -0.422 | 1.18 | -0.087 | 1.03 | 0.0438 | 0.115 | 0.445 | 0.0639 (inactive) | 0.379 | -0.0645 | 1.47 | -0.595 (inactive) | -0.39 (inactive) | -0.881 (inactive) | 0.167 | -0.249 (inactive) | -0.19 | 1.07 | 1.07 | -0.0947
9 | CO[C@H]1O[C@H](CO)[C@@H](OC(=O)Nc2cccc(F)c2)[C@H](OC(=O)Nc2ccc3c(c2)OCO3)[C@@H]1OC(=O)Nc1ccc2c(c1)OCO2 | -0.0407 | 0.786 | 0.112 | 0.959 | 1.46 | 1.25 | 1.27 | 4 (inactive) | 0.986 | 0.21 | 1.53 | 1.79 (inactive) | 1.24 (inactive) | 7.48 (inactive) | 3.48 | -0.0741 (inactive) | 0.126 | 0.691 | 1.08 | -0.039
10 | Cc1ccc(S[C@]2(C(=O)NCC(C)C)CC(=O)N(C(C)C)[C@@H]2c2ccc(CO)cc2I)cc1 | 1.12 | 1.39 | 0.0519 | -0.41 | -0.365 | 1.18 | -0.569 | -0.999 (inactive) | 0.161 | 0.0327 | 1.53 | -1.68 (inactive) | -2.56 (inactive) | -0.0302 (inactive) | 0.979 | 0.97 (inactive) | 0.0968 | -1.6 | -0.0735 | -0.127
